Results published in PubChem BioAssay AID1159580 (chemical genetic matrix, 2015).
Where “and” joins values, the source holds several entries; their conditions need not be identical. Identical values can stand only once. In all, about 5,500 compounds went through this assay and about 2,000 (36%) were called active. Another 18% or so got no clear call; they are omitted. Cut-off read from the data, not from the text of the source: active = normalized growth mostly below about 0.91 (no sharp cut-off); inconclusive = no clear call, values can overlap the other calls; inactive = mostly above about 0.92. This is one part of the list.

Assay: chemical genetic growth profiling, strain panel (AID 1159580);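 note: tested at 20 µM; growth read once vehicle control cultures reached saturation at 30 °C; 1 = growth at the plate median or of vehicle wells; lower values mean less growth of the strain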
Details: S. cerevisiae deletion strains, growth OD

Measured: normalized growth

Nc1c2c(nc3ccccc13)CCCC2
inactive: locus YAL013W, strain DEP1, hits give low values 1.02 | locus YAL021C, strain ccr4, hits give low values 0.985 | locus YAL026C, strain drs2, hits give low values 0.975 | locus YAL030W, strain snc1, hits give low values 1.01 | locus YAL040C, strain CLN3, hits give low values 1.02 | locus YBL061C, strain skt5, hits give low values 0.984 | locus YBR009C, strain hhf1, hits give low values 0.978 | locus YBR021W, strain FUR4, hits give low values 0.853 | locus YBR023C, strain chs3, hits give low values 0.993 | locus YBR171W, strain sec66, hits give low values 0.959 | locus YBR229C, strain ROT2, hits give low values 1.02 | locus YBR231C, strain swc5, hits give low values 0.981 | locus YBR279W, strain paf1, hits give low values 1 | locus YCL011C, strain gbp2, hits give low values 1 | locus YCL016C, strain dcc1, hits give low values 1.01 | locus YCL029C, strain bik1, hits give low values 1.02 | locus YCL069W, strain vba3, hits give low values 0.989 | locus YCR088W, strain abp1, hits give low values 0.993 | locus YDL005C, strain med2, hits give low values 0.977 | locus YDL035C, strain GPR1, hits give low values 1.01 | locus YDL040C, strain nat1, hits give low values 0.989 | locus YDL074C, strain BRE1, hits give low values 1.01 | locus YDL101C, strain DUN1, hits give low values 1.02 | locus YDL134C, strain PPH21, hits give low values 1 | locus YDL185W, strain tfp1, hits give low values 1.01 | locus YDL192W, strain arf1, hits give low values 1.01 | locus YDR001C, strain nth1, hits give low values 0.983 | locus YDR069C, strain doa4, hits give low values 0.936 | locus YDR101C, strain arx1, hits give low values 1.02 | locus YDR137W, strain rgp1, hits give low values 1.02 | locus YDR150W, strain NUM1, hits give low values 1.02 and 0.999 | locus YDR159W, strain sac3, hits give low values 0.939 | locus YDR162C, strain NBP2, hits give low values 1.02 | locus YDR195W, strain ref2 0.963 | locus YDR297W, strain sur2, hits give low values 0.986 | locus YDR318W, strain mcm21, hits give low values 1.01 | locus YDR334W, strain swr1, hits give low values 0.974 | locus YDR335W, strain msn5, hits give low values 0.992 | locus YDR388W, hits give low values 1 | locus YDR392W, strain spt3, hits give low values 0.939 | locus YDR502C, strain sam2, hits give low values 1.02 | locus YEL003W, strain gim4, hits give low values 0.973 | locus YEL037C, strain rad23, hits give low values 0.978 | locus YEL061C, strain CIN8 (second series), hits give low values 0.983 | locus YEL061C, strain CIN8, hits give low values 1.01 | locus YER002W, strain NOP16, hits give low values 0.997 | locus YER015W, strain faa2, hits give low values 0.987 | locus YER016W, strain bim1, hits give low values 0.994 | locus YER110C, hits give low values 1.02 | locus YER111C, strain swi4, hits give low values 0.988 | locus YER155C, strain BEM2 (second series), hits give low values 0.902 | locus YER155C, strain BEM2, hits give low values 1 | locus YER167W, strain BCK2, hits give low values 1.01 | locus YFR010W, strain ubp6, hits give low values 0.944 | locus YGL078C, strain dbp3, hits give low values 1.02 | locus YGL086W, strain mad1, hits give low values 1.01 | locus YGL167C, strain pmr1, hits give low values 0.978 | locus YGL173C, strain kem1, hits give low values 0.958 | locus YGL227W, strain vid30, hits give low values 0.993 | locus YGL240W, strain doc1, hits give low values 0.946 | locus YGL248W, strain PDE1, hits give low values 1.02 | locus YGL253W, strain hxk2, hits give low values 0.96 | locus YGR078C, strain PAC10, hits give low values 0.992 | locus YGR135W, strain pre9, hits give low values 0.987 | locus YGR229C, strain SMI1, hits give low values 1.02 | locus YGR252W, strain gcn5, hits give low values 0.977 | locus YHR013C, strain ard1, hits give low values 0.867 | locus YHR027C, strain rpn1, hits give low values 0.968 | locus YHR030C, strain SLT2, hits give low values 1.01 and 0.987 | locus YHR079C, strain IRE1 (second series), hits give low values 1.02 | locus YHR079C, strain IRE1, hits give low values 1 | locus YHR094C, strain hxt1, hits give low values 1.02 | locus YHR129C, strain ARP1, hits give low values 1.02 | locus YHR142W, strain chs7, hits give low values 1 | locus YHR200W, strain rpn10, hits give low values 1.01 | locus YIL066C, strain RNR3, hits give low values 1.02 | locus YIL073C, strain SPO22, hits give low values 1.14 | locus YIL125W, strain kgd1, hits give low values 1.02 | locus YIR030C, strain dcg1, hits give low values 1.02 | locus YJL092W, strain hpr5, hits give low values 0.983 | locus YJL095W, strain BCK1 (second series), hits give low values 0.991 | locus YJL095W, strain BCK1, hits give low values 1.01 and 1 | locus YJL115W, strain asf1, hits give low values 0.981 | locus YJL129C, strain trk1, hits give low values 0.997 | locus YJL134W, strain LCB3, hits give low values 1.01 | locus YJL154C, strain vps35, hits give low values 0.974 | locus YJL164C, strain tpk1, hits give low values 1.01 | locus YJL166W, strain qcr8, hits give low values 0.992 | locus YJL168C, strain set2, hits give low values 1.01 | locus YJL187C, strain SWE1 (second series), hits give low values 1.01 | locus YJR043C, strain POL32, hits give low values 1.04 | locus YJR066W, strain TOR1, hits give low values 0.987 | locus YJR075W, strain HOC1, hits give low values 0.976 | locus YKL009W, strain mrt4, hits give low values 1.01
